For test [1], the target named is Retinoic acid receptor RXR-alpha (Homo sapiens) (UniProt P19793). Put plainly: ATG_RXRa_TRANS: Attagene TRANS-FACTORIAL HepG2 Assay for human Retinoid X Receptor alpha (RXRa) (AID 2283012; active = hit-call score of the fitted dose curve at least 0.9, where 1 is the maximum). Summed up: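 Read-out: fluorescent reporter-transcript fragments quantified by capillary electrophoresis after RT-PCR. Transiently transfected HepG2 cells carrying GAL4-UAS reporters and NR-GAL4 chimeras were exposed to chemical for 24 h; activity scored as increase over DMSO.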

In test [2] the target is human Thyroid Receptor alpha (THRa1), THRA (gene 7067) (UniProt P10827). Put plainly: ATG_THRa1_TRANS: Attagene TRANS-FACTORIAL HepG2 Assay for human Thyroid Receptor alpha (THRa1) (AID 2283014; active = hit-call score of the fitted dose curve at least 0.9, where 1 is the maximum). The method in brief:
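Measured here is mRNA from a GAL4-UAS reporter in transfected HepG2 cells carrying a Gal4-fused receptor, 24 h post-dose. DMSO served as negative control and baseline.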

Read-out in test [3]: E-selectin (Homo sapiens) (UniProt P16581)
In words: BSK_3C_Eselectin: BioMAP Diversity Plus: 3C Assay for Eselectin Biomarker Activity (AID 2283015).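 As to outcome: cell surface E-selectin protein quantified by ELISA 24 h after dosing.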 The note with it: primary human endothelial cells (HUVEC); actives raise or lower the signal. The method in brief:
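Endpoint derived by bidirectional fitting against DMSO vehicle; signal is ELISA-detected E-selectin from primary HUVEC at 24 h post-dosing, with parallel SRB staining (0.1% SRB, 560 nm) flagging cytotoxicity.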

Read-out in test [4]: Interleukin-1 alpha (IL1a), IL1A (gene 3552)
In words: BSK_BE3C_IL1a: BioMAP Diversity Plus: BE3C Assay for Interleukin-1 alpha (IL1a) Biomarker Activity (AID 2283016). The settings on record: primary human bronchial epithelial cells; actives raise or lower the signal. The method in brief: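 ELISA read-out of IL-1a from human lung bronchial epithelial primary cells, 24 h post-dose. Gain or loss of signal fitted relative to DMSO negative control.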

Read-out in test [5]: Monocyte Chemoattractant Protein-1 (MCP1), CCL2 (gene 6347)
In words: BSK_3C_MCP1: BioMAP Diversity Plus: 3C Assay for Monocyte Chemoattractant Protein-1 (MCP1) Biomarker Activity (AID 2283017). The settings on record: primary human endothelial cells (HUVEC); actives raise or lower the signal. The method in brief:
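Using human vascular primary endothelium, researchers measured MCP-1 by ELISA 24 h after treatment, with DMSO serving as negative control for bidirectional fitting.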

Read-out in test [6]: Monocyte Chemoattractant Protein-1 (MCP1), CCL2 (gene 6347)
In words: BSK_4H_MCP1: BioMAP Diversity Plus: 4H Assay for Monocyte Chemoattractant Protein-1 (MCP1) Biomarker Activity (AID 2283018). The settings on record: primary human endothelial cells (HUVEC); actives raise or lower the signal. Summed up:
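HUVEC primary cells, 24 h post-dose, MCP-1 by ELISA. Gain or loss of signal fitted bidirectionally vs DMSO baseline. Cytotoxicity: SRB stain (0.1% after 10% TCA fixation), read 560 nm, parallel cultures.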

Read-out in test [7]: Human Leukocyte Antigen - DR isotype (HLADR), HLA-DRA (gene 3122)
In words: BSK_3C_HLADR: BioMAP Diversity Plus: 3C Assay for Human Leukocyte Antigen - DR isotype (HLADR) Biomarker Activity (AID 2283019).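 As to outcome: ELISA of cell-surface HLA-DR on HUVEC 24 h after dosing.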 The settings on record: primary human endothelial cells (HUVEC); actives raise or lower the signal. The method in brief: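 Compound added to primary HUVEC cultures, 24 h incubation, then HLA-DR determined by ELISA; endpoint derived by bidirectional fitting relative to DMSO negative control.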

Read-out in test [8]: Monokine induced gamma interferon (MIG), CXCL9 (gene 4283)
In words: BSK_3C_MIG: BioMAP Diversity Plus: 3C Assay for Monokine induced gamma interferon (MIG) Biomarker Activity (AID 2283021). The note with it: primary human endothelial cells (HUVEC); actives raise or lower the signal. Summed up:
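HUVEC, 3C system; 24 h chemical exposure; MIG by ELISA; bidirectional fit vs DMSO baseline.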

For test [9], the target named is human Vitamin D Receptor (VDR), VDR (gene 7421) (UniProt P11473). Put plainly: ATG_VDR_TRANS: Attagene TRANS-FACTORIAL HepG2 Assay for human Vitamin D Receptor (VDR) (AID 2283022; active = hit-call score of the fitted dose curve at least 0.9, where 1 is the maximum). Summed up:
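Multiplexed TRANS reporter in HepG2; 24 h treatment; reporter mRNA by RT-PCR plus capillary electrophoresis; upregulation scored relative to DMSO.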

Test [10] can be described thus: BSK_3C_SRB: Viability Assessment in the BioMAP Diversity Plus: 3C Assay (AID 2283023).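 Also: fitted both ways against DMSO so a hit may be signal rise or drop.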 The settings on record: primary human endothelial cells (HUVEC). The method in brief:
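Overt cytotoxicity is gauged in parallel confluent HUVEC cultures by SRB total-protein staining at the time of biomarker measurement, 24 h after dosing. Gain or loss of signal is fitted versus DMSO.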

Read-out in test [11]: Matrix Metallopeptidase 1 (MMP1), MMP1 (gene 4312)
In words: BSK_BE3C_MMP1: BioMAP Diversity Plus: BE3C Assay for Matrix Metallopeptidase 1 (MMP1) Biomarker Activity (AID 2283024). The note with it: primary human bronchial epithelial cells; actives raise or lower the signal. Summed up:
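ELISA read-out of MMP1 in human lung bronchial epithelial primary cultures, 24 h post-dose; bidirectional curve fit vs DMSO baseline, gain or loss of signal scored.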

Test [12] in a line: BSK_3C_Vis: BioMAP Diversity Plus: 3C Assay for Morphology Visualization (AID 2283025).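 Also: fitted both ways so gain or loss versus DMSO counts.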 The settings on record: primary human endothelial cells (HUVEC). The method in brief: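 HUVEC, 3C system; light microscopy of morphology at 24 h post-dose. Bidirectional fit vs DMSO baseline. Secondary readout, background-control function.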
Read-out in test [13]: Pselectin, SELP (gene 6403)
In words: BSK_4H_Pselectin: BioMAP Diversity Plus: 4H Assay for Pselectin Biomarker Activity (AID 2283026). The note with it: primary human endothelial cells (HUVEC); actives raise or lower the signal. Summed up:
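HUVEC, 24 h chemical exposure; P-selectin read by ELISA. Bidirectional curve fit vs DMSO baseline; gain or loss of signal scored.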

The nature of test [14]: BSK_4H_SRB: Viability Assessment in the BioMAP Diversity Plus: 4H Assay (AID 2283027).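 Also: cells exposed to compound for 24 h before staining.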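 As to AC50: curves fitted both ways versus DMSO so AC50 may be loss or gain.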 The settings on record: primary human endothelial cells (HUVEC). Summed up: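 Cytotoxicity readout: sulforhodamine B (0.1%) staining of total protein after 10% TCA fixation, measured at 560 nm in human umbilical vein endothelium at 24 h. DMSO set the baseline; fitting was bidirectional.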

The nature of test [15]: BSK_BE3C_SRB: Viability Assessment in the BioMAP Diversity Plus: BE3C Assay (AID 2283028).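 Also: measured 24 h after chemical dosing.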 The note with it: primary human bronchial epithelial cells. The method in brief:
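SRB total-protein staining (0.1%, after TCA fixation) of chemically dosed human bronchial epithelial primary cells at 24 h; DMSO serves as the negative control for bidirectional curve fitting.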

Read-out in test [16]: Thrombomodulin, THBD (gene 7056)
In words: BSK_3C_Thrombomodulin: BioMAP Diversity Plus: 3C Assay for Thrombomodulin Biomarker Activity (AID 2283029). The settings on record: primary human endothelial cells (HUVEC); actives raise or lower the signal. Summed up: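 HUVEC, 3C conditions; compound 24 h; thrombomodulin by ELISA; bidirectional curve fit vs DMSO baseline; parallel SRB total-protein staining for cytotoxicity.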

Read-out in test [17]: Urokinase-type plasminogen activator receptor (uPAR), PLAUR (gene 5329)
Put plainly: BSK_4H_uPAR: BioMAP Diversity Plus: 4H Assay for Urokinase-type plasminogen activator receptor (uPAR) Biomarker Activity (AID 2283030). The settings on record: primary human endothelial cells (HUVEC); actives raise or lower the signal. The method in brief:
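Endpoint derived via bidirectional curve fitting against DMSO baseline; readout was ELISA detection of uPAR on umbilical vein endothelial cells at 24 h post-treatment, with SRB-stained parallel cultures assessing cytotoxicity.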

Read-out in test [18]: Vascular endothelial growth factor receptor 2 (Homo sapiens) (UniProt P35968)
In words: BSK_4H_VEGFRII: BioMAP Diversity Plus: 4H Assay for Vascular endothelial growth factor receptor 2 (VEGFR2) Biomarker Activity (AID 2283031). The settings on record: primary human endothelial cells (HUVEC); actives raise or lower the signal. The method in brief: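 In this multiplexed HUVEC system, biomarker ELISA was performed after 24 h chemical exposure. Parallel SRB staining (TCA fixation, 560 nm) tracked cytotoxicity; DMSO served as baseline.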

Test [19] deals with human Retinoid X Receptor beta (RXRb), RXRB (gene 6257) (UniProt P28702). Put plainly: ATG_RXRb_TRANS: Attagene TRANS-FACTORIAL HepG2 Assay for human Retinoid X Receptor beta (RXRb) (AID 2283013; active = hit-call score of the fitted dose curve at least 0.9, where 1 is the maximum). Summed up: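 Read-out: reporter mRNA induction via RT-PCR plus capillary electrophoresis fluorescence, analysed as signal increase relative to DMSO. Cells were human HepG2, transiently transfected with GAL4-UAS reporter constructs and chimeric receptor-Gal4 fusions, dosed for 24 h.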

Read-out in test [20]: Interleukin-8 (IL8), CXCL8 (gene 3576)
Put plainly: BSK_3C_IL8: BioMAP Diversity Plus: 3C Assay for Interleukin-8 (IL8) Biomarker Activity (AID 2283020). The settings on record: primary human endothelial cells (HUVEC); actives raise or lower the signal. The method in brief: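 HUVEC, 3C stimulation; 24 h compound exposure; IL-8 read by ELISA; gain or loss of signal fitted relative to DMSO control.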

Each structure is given as a SMILES string. Results filed as inconclusive are left out. The source made the active and inactive calls. The calls were made as follows, unless noted: active = hit-call score of the fitted dose curve at least 0.9, where 1 is the maximum; inactive = score below 0.9.

Sequence of human Thyroid Receptor alpha (THRa1), THRA (gene 7067) (P10827 whole entry, looked up, the tested form may be a part): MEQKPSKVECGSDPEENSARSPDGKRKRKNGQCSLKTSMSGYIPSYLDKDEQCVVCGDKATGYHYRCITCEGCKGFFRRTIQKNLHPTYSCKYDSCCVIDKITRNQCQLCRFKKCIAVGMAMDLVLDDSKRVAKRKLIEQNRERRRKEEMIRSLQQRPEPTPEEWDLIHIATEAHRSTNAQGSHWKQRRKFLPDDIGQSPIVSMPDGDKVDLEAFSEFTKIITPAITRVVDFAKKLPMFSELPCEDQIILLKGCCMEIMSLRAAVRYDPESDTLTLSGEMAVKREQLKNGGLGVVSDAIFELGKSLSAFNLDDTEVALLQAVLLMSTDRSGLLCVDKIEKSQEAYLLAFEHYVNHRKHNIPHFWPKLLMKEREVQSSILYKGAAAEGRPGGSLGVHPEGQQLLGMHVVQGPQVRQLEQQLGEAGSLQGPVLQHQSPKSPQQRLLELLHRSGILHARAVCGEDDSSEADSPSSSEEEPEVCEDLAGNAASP
Sequence of Retinoic acid receptor RXR-alpha (Homo sapiens) (P19793 whole entry, looked up, the tested form may be a part): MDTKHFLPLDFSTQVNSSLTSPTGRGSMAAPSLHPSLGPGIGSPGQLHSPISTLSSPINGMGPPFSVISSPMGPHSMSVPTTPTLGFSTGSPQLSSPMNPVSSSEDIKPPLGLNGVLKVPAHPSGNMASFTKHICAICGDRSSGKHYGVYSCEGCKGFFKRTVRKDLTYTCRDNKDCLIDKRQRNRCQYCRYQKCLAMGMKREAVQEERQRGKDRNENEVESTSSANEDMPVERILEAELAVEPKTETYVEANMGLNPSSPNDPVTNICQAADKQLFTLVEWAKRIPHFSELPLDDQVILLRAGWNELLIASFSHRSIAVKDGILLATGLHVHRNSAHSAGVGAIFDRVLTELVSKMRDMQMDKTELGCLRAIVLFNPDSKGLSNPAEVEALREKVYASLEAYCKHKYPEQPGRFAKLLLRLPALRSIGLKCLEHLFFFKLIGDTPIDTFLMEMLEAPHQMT
Sequence of E-selectin (Homo sapiens) (P16581 whole entry, looked up): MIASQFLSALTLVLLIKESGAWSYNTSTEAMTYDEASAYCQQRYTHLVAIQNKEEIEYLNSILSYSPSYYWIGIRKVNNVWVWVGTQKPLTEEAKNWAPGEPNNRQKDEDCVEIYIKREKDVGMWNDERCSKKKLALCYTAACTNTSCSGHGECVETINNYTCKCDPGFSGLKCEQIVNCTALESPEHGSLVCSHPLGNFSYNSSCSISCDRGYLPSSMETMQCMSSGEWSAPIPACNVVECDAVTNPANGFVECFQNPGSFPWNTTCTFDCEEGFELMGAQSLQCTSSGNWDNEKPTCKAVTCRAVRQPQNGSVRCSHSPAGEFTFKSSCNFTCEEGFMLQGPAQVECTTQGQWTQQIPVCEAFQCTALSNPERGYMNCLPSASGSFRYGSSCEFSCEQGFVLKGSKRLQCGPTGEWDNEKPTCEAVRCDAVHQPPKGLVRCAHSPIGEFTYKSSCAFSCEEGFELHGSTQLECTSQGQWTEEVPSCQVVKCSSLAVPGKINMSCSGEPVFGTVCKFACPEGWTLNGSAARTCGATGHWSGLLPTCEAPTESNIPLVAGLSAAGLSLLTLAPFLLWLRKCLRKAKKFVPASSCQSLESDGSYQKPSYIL
Sequence of human Vitamin D Receptor (VDR), VDR (gene 7421) (P11473 whole entry, looked up): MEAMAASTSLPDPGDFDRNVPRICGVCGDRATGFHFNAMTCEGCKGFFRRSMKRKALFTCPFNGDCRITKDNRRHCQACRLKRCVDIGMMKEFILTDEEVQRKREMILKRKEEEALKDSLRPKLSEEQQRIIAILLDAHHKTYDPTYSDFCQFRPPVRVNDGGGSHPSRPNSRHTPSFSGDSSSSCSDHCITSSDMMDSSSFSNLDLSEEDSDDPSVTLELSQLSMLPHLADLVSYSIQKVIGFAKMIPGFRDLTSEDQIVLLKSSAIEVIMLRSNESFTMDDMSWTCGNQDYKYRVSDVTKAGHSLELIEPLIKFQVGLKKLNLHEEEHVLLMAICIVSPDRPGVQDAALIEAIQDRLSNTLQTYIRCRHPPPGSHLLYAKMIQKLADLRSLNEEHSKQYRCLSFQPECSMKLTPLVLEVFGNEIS
Sequence of human Retinoid X Receptor beta (RXRb), RXRB (gene 6257) (P28702 whole entry, looked up, the tested form may be a part): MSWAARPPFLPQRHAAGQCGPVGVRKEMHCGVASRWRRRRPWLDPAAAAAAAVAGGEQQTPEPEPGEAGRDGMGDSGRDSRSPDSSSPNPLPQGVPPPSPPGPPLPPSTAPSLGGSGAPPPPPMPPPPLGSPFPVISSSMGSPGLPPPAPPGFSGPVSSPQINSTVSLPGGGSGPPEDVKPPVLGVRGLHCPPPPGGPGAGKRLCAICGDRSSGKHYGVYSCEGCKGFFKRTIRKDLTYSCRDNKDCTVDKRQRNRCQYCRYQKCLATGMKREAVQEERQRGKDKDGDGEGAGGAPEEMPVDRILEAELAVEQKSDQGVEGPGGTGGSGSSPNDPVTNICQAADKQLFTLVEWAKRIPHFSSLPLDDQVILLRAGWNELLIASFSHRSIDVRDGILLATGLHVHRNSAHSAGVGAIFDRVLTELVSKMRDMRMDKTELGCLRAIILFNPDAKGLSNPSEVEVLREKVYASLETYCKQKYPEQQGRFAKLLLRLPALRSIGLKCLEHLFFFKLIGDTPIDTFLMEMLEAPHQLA

As for `COc1c(Cl)ccc(Cl)c1C(=O)O`, the result in [1], in test [2], in test [3], in test [4], in [5] and in test [6] was inactive. The result in test [7], in test [8], in test [9], in test [10], in test [11] and in test [12] was inactive. Further, the result in [13], in test [14], in [15], in test [16] and in test [17] was inactive.

In the case of `CC(=O)S[C@@H]1CC2=CC(=O)CC[C@]2(C)[C@H]2CC[C@@]3(C)[C@@H](CC[C@@]34CCC(=O)O4)[C@H]12`, the call in test [1], in test [2], in test [4], in test [8], in test [9] and in test [11] was inactive. Moreover, the result in test [12], in test [15], in [16], in [17] and in test [18] was inactive. The AC50 (usually the midpoint of the concentration-response curve, whichever way the signal moves) is 20 µM (active) in test [3]; 27.7 µM (active) in [5]; 20 µM (active) in test [6]; 26.3 µM (active) in test [7]; 25.7 µM (active) in [10]; 32 µM (active) in test [14].

Take `COC(=O)CSc1cc(N=c2sc(=O)n3n2CCCC3)c(F)cc1Cl`: the result in test [1], in test [2], in [3], in test [4], in test [5] and in test [6] was inactive. In addition, the result in [7], in test [8], in [10], in [11], in test [12] and in test [13] was inactive. The result in [14], in [15], in test [17] and in test [18] was inactive. In addition, the AC50 in test [16] was 1.21 µM (active).

On to `CCSC(=O)N(CC(C)C)CC(C)C`, for which the call in [1], in [19], in test [3], in [4], in [5] and in test [6] was inactive. Besides, the result in [7], in test [8], in test [10], in test [11], in [12] and in test [13] was inactive. Further, the outcome in test [14], in [15], in test [16], in test [17] and in [18] was inactive.

Consider `COC(=O)c1ccc(I)cc1S(=O)(=O)NC(=O)Nc1nc(C)nc(OC)n1`, for which the result in test [3], in [4], in test [5], in [6], in [7] and in [20] was inactive. Also, the outcome in [8], in test [10], in test [11], in test [12], in test [13] and in [14] was inactive. In addition, the result in [15], in [16], in test [17] and in test [18] was inactive.

In the case of `CCOC(=O)COc1cc(-n2ncc(C(F)(F)F)c(C)c2=O)c(F)cc1Cl`, the result in [19], in test [2], in test [3], in test [4], in [5] and in [6] was inactive. Also, the outcome in test [7], in test [20], in [8], in test [9], in test [10] and in test [11] was inactive. For the same molecule, the result in test [12], in [13], in test [14], in [15], in [16] and in [17] was inactive. In test [18], the result was inactive.

For `COC(=O)c1c(Cl)nn(C)c1S(=O)(=O)NC(=O)Nc1nc(OC)cc(OC)n1`, the result in [2], in test [3], in [4], in test [5], in [6] and in [7] was inactive. In addition, the outcome in test [8], in test [9], in test [10], in test [11], in test [12] and in test [13] was inactive. Further, the outcome in test [14], in test [15], in test [16], in test [17] and in test [18] was inactive.

The values are drawn from PubChem BioAssay (EPA / NIEHS).
